Assay [1] deals with thyroid hormone receptor (rat, GH3 cells). Kind of assay: qHTS assay to identify small molecule agonists of the thyroid receptor (TR) signaling pathway (AID 743066; calls by dose curve).
The nature of assay [2]: qHTS assay to identify small molecule antagonists of the estrogen receptor alpha (ER-alpha) signaling pathway - cell viability counter screen (AID 743074; calls by dose curve;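 note: HEK293 cells carrying ER-alpha-UAS-bla reporter stimulated with 17beta-estradiol; nearly all actives have a fitted effect of over 45% in size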).
Assay [3] concerns the target Estrogen receptor (Homo sapiens) (UniProt P03372). The assay can be described thus: qHTS assay to identify small molecule agonists of the estrogen receptor alpha (ER-alpha) signaling pathway using the BG1 cell line (AID 743079). Note: nearly all actives have a fitted effect of over 20% in size. Note: potency is the fitted concentration of half-maximal effect.
Assay [4] in a line: qHTS assay to identify small molecule antagonists of the estrogen receptor alpha (ER-alpha) signaling pathway using the BG1 cell line - cell viability counter screen (AID 743081).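 Note: compound given together with 17beta-estradiol as the ER stimulus; nearly all actives have a fitted effect of over 45% in size.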 Note: potency is the fitted concentration of half-maximal effect.
A short description of assay [5]: qHTS assay to identify aromatase inhibitors - cell viability counter screen (AID 743084).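 Note: cells stimulated with testosterone during compound exposure; nearly all actives have a fitted effect of over 55% in size.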 Note: potency is the fitted concentration of half-maximal effect.
Assay [6] concerns the target Aryl hydrocarbon receptor (Homo sapiens) (UniProt P35869). Kind of assay: qHTS assay to identify small molecule that activate the aryl hydrocarbon receptor (AhR) signaling pathway (AID 743085).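 For activation: HG2L7.5c1 human HepG2 liver cells with stably integrated DRE-driven firefly reporter; series mostly up to about 70 µM.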 Note: nearly all actives have a fitted effect of over 15% in size. Note: potency is the fitted concentration of half-maximal effect. The method, boiled down:
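Reporter assay in engineered HepG2 line HG2L7.5c1, whose plasmid carries twenty dioxin responsive elements upstream of firefly luciferase. Treatment lasted 24 h at 37C; ONE-Glo luminescence gauged induction.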

The nature of assay [7]: qHTS assay to identify small molecule that activate the aryl hydrocarbon receptor (AhR) signaling pathway - cell viability counter screen (AID 743086). Note: nearly all actives have a fitted effect of over 45% in size. Note: potency is the fitted concentration of half-maximal effect. A digest of the protocol: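 Cytotoxicity counter screen: CellTiter-Fluor signal (30 min, 37 C) in 4000 HepG2 cells/well carrying the DRE-luciferase reporter, following 24 h compound exposure at 37 C.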
Assay [8] is described as follows: qHTS assay to identify small molecule antagonists of the thyroid receptor (TR) signaling pathway (AID 743065). Note: potency is the fitted concentration of half-maximal effect; nearly all actives have a fitted effect of over 55% in size. The method, boiled down:
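Antagonism measured as loss of luciferase signal in GH3 cells stably carrying a TRE-luciferase reporter, co-treated with compound and T3 (1 nM final) for 23.5 h at 37 C. Viability was read in the same well by CellTiter-Fluor.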

Assay [9] addresses Estrogen receptor (Homo sapiens) (UniProt P03372). The assay can be described thus: qHTS assay to identify small molecule antagonists of the estrogen receptor alpha (ER-alpha) signaling pathway (AID 743069; active = well fitted curve in the direction sought with a large enough effect in the signal ratio in the repeat runs, not every such curve was filed as active; inconclusive = weak or mixed curves, or effect the other way; inactive = no such curve, though single readings can be large or run the other way; the % refers to the signal ratio; note: potency is the fitted concentration of half-maximal effect). The method, boiled down:
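ER-alpha-UAS-bla GripTite HEK293 line; 2% charcoal-stripped FBS overnight; plated, 4 hr 37C/5% CO2; cpd in DMSO + 17beta-estradiol, 18 hr 37C; LiveBLAzer B/G FRET substrate 2 hr RT; fluorescence intensity.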

For assay [10] the target is unchanged. The assay can be described thus: qHTS assay to identify small molecule agonists of the estrogen receptor alpha (ER-alpha) signaling pathway (AID 743075; calls by dose curve;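 note: HEK293 GripTite cells with ER-alpha and UAS-driven beta-lactamase reporter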; note: potency is the fitted concentration of half-maximal effect).
A short description of assay [11]: qHTS assay to identify small molecule antagonists of the estrogen receptor alpha (ER-alpha) signaling pathway using the BG1 cell line (AID 743080; calls by dose curve;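 note: BG1 cells stimulated with 17beta-estradiol alongside compound; nearly all actives have a fitted effect of over 25% in size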; note: potency is the fitted concentration of half-maximal effect). The method, boiled down: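 Endogenous full-length ER-alpha in BG1-Luc-4E2 cells drives a stably integrated 4×ERE luciferase gene; compounds were tested against 17beta-estradiol over 21.5 h, with luminescence and multiplexed viability fluorescence recorded.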

The target in another assay is Aromatase (Homo sapiens) (UniProt P11511). The assay can be described thus: qHTS assay to identify aromatase inhibitors (AID 743083). Note: nearly all actives have a fitted effect of over 55% in size. Note: potency is the fitted concentration of half-maximal effect.
Aromatase (Homo sapiens), sequence (P11511 whole entry, looked up): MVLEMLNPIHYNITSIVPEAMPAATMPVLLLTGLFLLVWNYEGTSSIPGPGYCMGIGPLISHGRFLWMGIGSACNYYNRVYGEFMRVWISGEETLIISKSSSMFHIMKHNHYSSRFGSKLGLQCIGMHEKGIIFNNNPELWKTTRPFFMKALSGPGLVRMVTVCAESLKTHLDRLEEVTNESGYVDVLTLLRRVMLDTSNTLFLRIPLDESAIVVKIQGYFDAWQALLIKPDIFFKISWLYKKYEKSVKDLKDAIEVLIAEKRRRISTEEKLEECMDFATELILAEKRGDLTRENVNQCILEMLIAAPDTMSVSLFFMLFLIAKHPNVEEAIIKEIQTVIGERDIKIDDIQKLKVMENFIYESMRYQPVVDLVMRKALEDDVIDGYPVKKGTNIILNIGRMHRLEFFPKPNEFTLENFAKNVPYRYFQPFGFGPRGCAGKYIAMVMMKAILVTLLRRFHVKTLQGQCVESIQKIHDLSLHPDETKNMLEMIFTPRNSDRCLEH
Assay [12] has as its target Peroxisome proliferator-activated receptor gamma (Homo sapiens) (UniProt P37231). The assay can be described thus: qHTS assay to identify small molecule agonists of the peroxisome proliferator-activated receptor gamma (PPARg) signaling pathway (AID 743094; active = well fitted activation curve with a large enough effect in the signal ratio in the repeat runs, not every such curve was filed as active; inconclusive = weak or mixed curves, or effect the other way; inactive = no such curve, though single readings can be large or run the other way; the % refers to the signal ratio; note: potency is the fitted concentration of half-maximal effect). The method, boiled down:
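Stably transfected HEK293H cells (GeneBLAzer PPARg UAS-bla) were incubated with test substances for 17 h at 37C after a 5 h pre-incubation; beta-lactamase activity was then detected by FRET substrate fluorescence.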

Assay [13] is described as follows: qHTS assay for small molecule activators of the heat shock response signaling pathway - cell viability counter screen (AID 743209). Note: nearly all actives have a fitted effect of over 50% in size. Note: potency is the fitted concentration of half-maximal effect. A digest of the protocol: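 Quantitative HTS format, Tox21 10K library. HeLa cells carrying an HSE-driven beta-lactamase reporter were treated 5 h at 37 C, then assessed for viability by CellTiter-Glo luminescence.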
A short description of assay [14]: qHTS assay to identify small molecule antagonists of the peroxisome proliferator-activated receptor gamma (PPARg) signaling pathway - cell viability counter screen (AID 743194). Note: nearly all actives have a fitted effect of over 55% in size. Note: potency is the fitted concentration of half-maximal effect. A digest of the protocol:
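Viability was measured as CellTiter-Glo luminescence in GeneBLAzer PPARg UAS-bla HEK293H cells. These cells had been exposed 17 h at 37 C to compounds together with rosiglitazone at 50 nM final, with the beta-lactamase readout taken in the same wells.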

Assay [15] can be described thus: qHTS assay for small molecule agonists of the antioxidant response element (ARE) signaling pathway - cell viability counter screen (AID 743203; calls by dose curve; note: nearly all actives have a fitted effect of over 55% in size; note: potency is the fitted concentration of half-maximal effect). A digest of the protocol: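 Cells (ARE-bla HepG2, 2,000/well) receive DMSO-dissolved compounds after a 5 hrs rest. Plates incubate 16 hrs at 37C/5% CO2. CellTiter-Glo luminescence is then recorded after 30 min at room temperature.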

For assay [16], the target named is Peroxisome proliferator-activated receptor gamma (Homo sapiens) (UniProt P37231). Kind of assay: qHTS assay to identify small molecule antagonists of the peroxisome proliferator-activated receptor gamma (PPARg) signaling pathway (AID 743191; calls by dose curve; note: potency is the fitted concentration of half-maximal effect; nearly all actives have a fitted effect of over 30% in size). A digest of the protocol:
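Beta-lactamase reporter under UAS control in HEK293H PPARg-bla cells; compound treatment 17 h at 37C. Read-out: fluorescence intensity after 1 h room-temperature incubation with LiveBLAzer B/G FRET substrate.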

A short description of assay [17]: qHTS assay for small molecule activators of the heat shock response signaling pathway (AID 743210; active = well fitted activation curve with a large enough effect in the signal ratio in the repeat runs, with a control signal flat, not every such curve was filed as active; inconclusive = weak or mixed curves; the % refers to the signal ratio; note: series mostly up to about 63 µM). A digest of the protocol: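 HeLa HSE-bla cells, overnight plating; cpd in DMSO 5 h, 37 C; LiveBLAzer B/G FRET substrate 2.5 h RT; fluorescence intensity read.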

Each structure is given as a SMILES string. Several values for one entry are separate records, joined by “and”; a condition that tells them apart may be missing. Equal entries are not always repeated. Activity calls are given as the source filed them. Unless noted, calls come from the whole dose curve; as a rule, active = well fitted curve in the direction sought with a large enough effect in the repeat runs; inconclusive = weak or mixed curves; inactive = no such curve, though single readings can be large; an effect the other way counts as inactive or inconclusive.

Estrogen receptor (Homo sapiens), sequence (P03372 whole entry, looked up): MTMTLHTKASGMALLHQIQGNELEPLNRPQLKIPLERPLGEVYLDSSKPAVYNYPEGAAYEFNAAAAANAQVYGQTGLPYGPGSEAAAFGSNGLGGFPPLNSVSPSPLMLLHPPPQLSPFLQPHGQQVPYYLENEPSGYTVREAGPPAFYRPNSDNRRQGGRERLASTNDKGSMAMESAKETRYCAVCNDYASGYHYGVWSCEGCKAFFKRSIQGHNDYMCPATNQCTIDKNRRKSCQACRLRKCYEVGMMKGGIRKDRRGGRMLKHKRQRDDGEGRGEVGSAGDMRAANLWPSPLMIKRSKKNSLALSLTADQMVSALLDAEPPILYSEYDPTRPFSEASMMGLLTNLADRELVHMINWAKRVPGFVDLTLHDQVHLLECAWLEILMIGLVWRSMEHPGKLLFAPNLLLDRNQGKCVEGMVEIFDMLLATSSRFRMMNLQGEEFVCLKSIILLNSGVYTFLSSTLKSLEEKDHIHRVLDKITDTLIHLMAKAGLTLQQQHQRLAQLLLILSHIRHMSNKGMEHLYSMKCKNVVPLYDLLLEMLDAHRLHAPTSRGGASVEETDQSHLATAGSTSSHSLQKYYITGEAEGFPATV
Peroxisome proliferator-activated receptor gamma (Homo sapiens), sequence (P37231 whole entry, looked up): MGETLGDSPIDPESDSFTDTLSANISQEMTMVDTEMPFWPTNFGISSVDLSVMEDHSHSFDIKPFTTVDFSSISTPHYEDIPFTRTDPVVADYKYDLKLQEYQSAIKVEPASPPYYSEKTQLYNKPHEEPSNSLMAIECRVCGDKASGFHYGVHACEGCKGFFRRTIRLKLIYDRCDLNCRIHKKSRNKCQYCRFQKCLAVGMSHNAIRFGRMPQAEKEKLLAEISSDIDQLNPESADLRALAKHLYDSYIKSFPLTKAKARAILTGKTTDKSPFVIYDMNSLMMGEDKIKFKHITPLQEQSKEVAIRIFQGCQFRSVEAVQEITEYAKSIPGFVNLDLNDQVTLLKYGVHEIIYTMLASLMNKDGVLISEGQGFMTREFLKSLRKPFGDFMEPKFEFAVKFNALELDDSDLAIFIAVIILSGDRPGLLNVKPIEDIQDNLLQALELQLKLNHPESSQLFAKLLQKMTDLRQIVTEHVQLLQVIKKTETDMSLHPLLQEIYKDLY
Aryl hydrocarbon receptor (Homo sapiens), sequence (P35869 whole entry, looked up): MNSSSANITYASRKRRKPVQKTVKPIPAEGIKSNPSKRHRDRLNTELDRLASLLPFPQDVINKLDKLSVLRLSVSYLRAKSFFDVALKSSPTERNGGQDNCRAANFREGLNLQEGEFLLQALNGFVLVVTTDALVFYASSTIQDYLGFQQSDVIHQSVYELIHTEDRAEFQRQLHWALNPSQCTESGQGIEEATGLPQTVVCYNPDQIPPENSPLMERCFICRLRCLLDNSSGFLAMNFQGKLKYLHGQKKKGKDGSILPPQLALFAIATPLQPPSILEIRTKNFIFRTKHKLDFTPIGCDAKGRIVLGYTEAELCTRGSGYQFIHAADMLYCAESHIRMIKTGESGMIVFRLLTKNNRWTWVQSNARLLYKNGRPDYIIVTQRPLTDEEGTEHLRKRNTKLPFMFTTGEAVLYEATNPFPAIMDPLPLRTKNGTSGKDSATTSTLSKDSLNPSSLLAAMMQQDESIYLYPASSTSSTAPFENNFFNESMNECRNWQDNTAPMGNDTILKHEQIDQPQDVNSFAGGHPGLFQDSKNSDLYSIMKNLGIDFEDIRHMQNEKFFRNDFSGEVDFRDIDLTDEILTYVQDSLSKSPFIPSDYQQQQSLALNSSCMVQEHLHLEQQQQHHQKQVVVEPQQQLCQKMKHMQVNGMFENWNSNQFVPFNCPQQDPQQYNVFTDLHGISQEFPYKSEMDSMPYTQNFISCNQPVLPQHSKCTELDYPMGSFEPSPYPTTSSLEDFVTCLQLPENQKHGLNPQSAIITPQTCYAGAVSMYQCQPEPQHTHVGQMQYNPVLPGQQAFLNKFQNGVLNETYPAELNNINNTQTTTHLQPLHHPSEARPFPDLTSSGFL

For `O=C(O)C[C@H](O)C[C@H](O)/C=C/c1c(C2CC2)nc2ccccc2c1-c1ccc(F)cc1`, the Potency entry in assay [1], in assay [2], in assay [3], in [4], in assay [5] and in assay [6] was “inactive” each time. In assay [7], the Potency entry is “inactive”.
For `CO[C@H](C(=O)[C@@H](O)[C@@H](C)O)C1Cc2cc3cc(O[C@H]4C[C@@H](O[C@H]5C[C@@H](O)[C@H](O)[C@@H](C)O5)[C@@H](O)[C@@H](C)O4)c(C)c(O)c3c(O)c2C(=O)[C@H]1O[C@H]1C[C@@H](O[C@H]2C[C@@H](O[C@H]3C[C@](C)(O)[C@H](O)[C@@H](C)O3)[C@H](O)[C@@H](C)O2)[C@H](O)[C@@H](C)O1` (stereo not given in full), the Potency was 335 nM (active) and 237 nM (active) in assay [8]; 301 nM [inconclusive] (active) and 190 nM [inconclusive] (active) in assay [9]; 266 nM (active) and 335 nM (active) in assay [11]; 841 nM (active) and 668 nM (active) with Aromatase (Homo sapiens); 0.237 µM (active) in assay [6]. The Potency result in [2], in assay [10], in [4] and in assay [5] was “inactive” throughout.
As to `CC(C)(C)c1ccc2c(S(=O)(=O)O)c(C(C)(C)C)ccc2c1`, the Potency entry in assay [1], in [9], in [2], in assay [10], in [3] and in [11] was “inactive” throughout. Further, the Potency entry (in assay [4]; with Aromatase (Homo sapiens); in assay [5]; in [6]; in assay [7]) was “inactive” in each case. The Potency in assay [12] is 9.52 µM (active).
On to `CCCCCCCCCCCCCCCCCCOCC(COP(=O)([O-])OCC[N+](C)(C)C)OC` (stereo not given), for which the Potency entry in assay [1], in assay [9], in assay [2], in [10], in assay [3] and in assay [11] was “inactive” in each case. For the same compound, the Potency entry (in assay [4]; in the assay with Aromatase (Homo sapiens); in [5]; in assay [6]; in assay [12]) was “inactive” throughout.
Consider `Cc1onc(-c2c(F)cccc2Cl)c1C(=O)N[C@@H]1C(=O)N2[C@@H]1SC(C)(C)[C@@H]2C(=O)O`, for which the Potency result (in [1]; in [2]; in [4]; in the assay with Aromatase (Homo sapiens); in assay [5]; in assay [6]) was “inactive” each time. Further, in assay [7], the Potency entry is “inactive”.
On to `CC1=C(/C=C/C(C)=C/C=C/C(C)=C\C(=O)O)C(C)(C)CCC1`, for which the Potency in [8] was 68.8 µM (active); in assay [11], 244 nM (active); in [13], 55.1 µM (active). Besides, the Potency entry (with Aromatase (Homo sapiens); in [6]) was “inactive” in each case.
With `CCCCCCCCCCCCN1CCCC1=O`, the Potency entry (in assay [1]; in assay [4]; with Aromatase (Homo sapiens); in [5]; in assay [7]; in assay [12]) was “inactive” in each case. For the same compound, the Potency in assay [14] is 54.9 µM (active); in assay [15], 61.1 µM (active); in [13], 21.9 µM (active).
For `CC(C)(COP(=O)(O)OP(=O)(O)OC[C@H]1O[C@@H](n2cnc3c(N)ncnc32)[C@H](O)[C@@H]1OP(=O)(O)O)C(O)C(=O)NCCC(=O)NCCS` (stereo not given in full), the Potency entry in assay [1], in [9], in assay [2], in [10], in assay [11] and in assay [4] was “inactive” in each case. For the same compound, the Potency result (with Aromatase (Homo sapiens); in [5]; in assay [7]; in assay [12]) was “inactive” throughout. Further, the Potency in assay [3] is 26.6 µM (active).
As for `CC(=O)[C@]1(O)Cc2c(O)c3c(c(O)c2[C@@H](O[C@H]2C[C@H](N)[C@H](O)[C@H](C)O2)C1)C(=O)c1ccccc1C3=O`, the Potency is 0.119 µM (active) in assay [8]; 4.77 µM [inconclusive] (active) in [9]; 3.38 µM [inconclusive] (active) in assay [10]; 3.35 µM (active) in [4]; 3.35 µM (active) in the assay with Aromatase (Homo sapiens); 13.3 µM (active) in assay [5]. For the same compound, the results for the Potency in assay [7] and in assay [16] were 13.3 µM (active) and 4.22 µM (active), respectively. Further, the Potency entry in assay [14] is “inactive”.
Consider `CS(=O)(=O)c1ccc([C@@H](CC2CCCC2)C(=O)Nc2cnccn2)cc1Cl`, for which the Potency result (in [1]; with Aromatase (Homo sapiens); in assay [6]) was “inactive” in each case.
As to `C=C1C(=C/C=C2\CCC[C@]3(C)[C@@H]([C@H](C)CCCC(C)C)CC[C@@H]23)C[C@@H](O)C[C@@H]1O`, the Potency result (with Aromatase (Homo sapiens); in [5]; in assay [7]) was “inactive” in each case.
Turning to `N#Cc1c(N(CC(=O)O)CC(=O)O)sc(C(=O)O)c1CC(=O)O`, the Potency result in assay [1], in assay [9], in assay [2], in assay [10], in assay [11] and in assay [4] was “inactive” in each case. The Potency entry (with Aromatase (Homo sapiens); in assay [5]; in assay [6]; in assay [7]; in assay [12]) was “inactive” in each case.
With `O=C(CCN1CCC(c2ccccc2)C1)c1ccc2c(c1)OCCO2` (stereo not given), the Potency was 26.6 µM (active) in assay [8] and 13.3 µM (active) in assay [13]. Besides, the Potency result in assay [9], in [2], in [10], in [3], in assay [11] and in [4] was “inactive” in each case. Besides, the Potency entry in assay [6], in [7], in assay [14] and in assay [15] was “inactive” throughout.
As for `CC(O)(c1ccc(Cl)cc1)c1ccc(Cl)cc1`, the Potency entry in [1], in [2], in assay [10], in [3], in assay [4] and in assay [6] was “inactive” throughout. Also, the Potency entry in assay [7], in [14] and in [13] was “inactive” each time. The Potency with Aromatase (Homo sapiens) is 61.1 µM (active). Also, in [17], the outcome was inactive.
